High-throughput results from PubChem BioAssay.
Rows were chosen to be rich in hits. Some 19% of all compounds tested hit in one or more screens of this group.
DT40 TDP1 no CPT = qHTS for Inhibitors of human tyrosyl-DNA phosphodiesterase 1 (TDP1): qHTS in cells in absence of CPT; 420,000 compounds, 15% hits; Potency, µM (top dose mostly 46.2 µM), inactives show top-dose activity change, negative = growth inhibition, actives largely listed as inhibitors; DT40 Tdp1-/- hTDP1 cells, no CPT, ATP luminescence, 48 h; AID 686978, 2013; also: potency is read from the fitted curve at half-maximal effect; nearly all actives have a fitted effect of over 55% in size
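Readout: luminescence from CellTiter-Glo after 30 min in the dark at RT. Cells: DT40 Tdp1-/- with stable hTDP1, 400/well. Exposure: compounds alone, ≥48 hr, 37 °C.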
DT40 TDP1 CPT = growth inhibition of DT40 Tdp1-/-;hTDP1 cells with camptothecin (screen for TDP1 inhibitors). 420,000 compounds, 12% hits. chicken DT40 Tdp1-/-;hTDP1 cells + 20 nM CPT, ATP luminescence, 48 h. Potency, µM (doses to about 46.2 µM), without a hit: at the top dose activity change, negative = growth inhibition, hits mostly inhibitors; also: potency is read from the fitted curve at half-maximal effect; nearly all actives have a fitted effect of over 55% in size
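Chicken DT40 Tdp1-/- cells complemented with human TDP1, 400 cells/well, exposed to compounds plus 20 nM camptothecin for at least 48 h at 37 C; viability read as ATP content by CellTiter-Glo luminescence.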
HT1080 IDH1KD tx = toxicity to HT-1080 IDH1 knockdown cells (counter line). HT-1080 IDH1 knockdown viability, ATP luminescence, 48 h. Potency, µM (top dose mostly 46.1 µM), inactives show at the top dose activity, negative = toxicity, actives largely listed as cytotoxic. 360,000 compounds, 2% hits;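 also: potency is read from the fitted curve at half-maximal effect; 0% = DMSO wells and -100% = cell-free medium wells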
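Viability of IDH1-knockdown HT-1080 fibrosarcoma cells was assessed by CellTiter-Glo after 48 h at 37 °C with titrated compound; concentration-effect curves were classified by fit quality and response size.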
HT1080NT lethal = kills 2HG-producing HT-1080-NT fibrosarcoma cells; Potency, µM (highest dose often 46.1 µM), for inactives: at the top dose activity, negative = less viability, most hits filed as cytotoxic; HT-1080-NT fibrosarcoma viability, CellTiter-Glo ATP luminescence, 48 h; 360,000 compounds, 1.6% hits; AID 686970;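 also: NT is the 2HG producing partner of a matched IDH1 knockdown line; potency is read from the fitted curve at half-maximal effect; 0% = DMSO-treated cells and -100% = media-only wells without cells; nearly all actives have a fitted effect of over 55% in size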
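Toxicity toward the 2HG-producing NT line was scored as %Activity, normalised to DMSO and no-cell wells, from CellTiter-Glo luminescence after 48 hours' treatment.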
IL1B secr inh = blocks inflammasome-driven IL-1 beta release; 360,000 compounds, 4.7% hits; THP-1 LPS/ATP IL-1B secretion, AlphaLISA, 16 h; hits give low values; activity change, % at 57.5 µM; in the data active = activity change below about -50%; inconclusive = mostly about -30% to -49%
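Secreted IL-1B measured by AlphaLISA bead assay after 16 h compound exposure of THP-1 cells; compounds (final up to 57.5 uM) added 1 h before LPS (250 ng/mL) and ATP (1.25 mM) stimulation; lower signal means less secretion.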
ELG1 DNA repair = inhibitors of ELG1-dependent DNA repair in HEK293T cells | HEK293T ELG1-luciferase reporter, luminescence, 16 h; DNA damage induced by 5-fluorouridine | Potency, µM (series often up to 46.1 µM), for the others: top-dose activity change, negative = inhibition, hits mostly inhibitors | 330,000 compounds, 2.3% hits; also: potency is read from the fitted curve at half-maximal effect; nearly all actives have a fitted effect of over 55% in size
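5-Fluorouridine DNA damage + compound/DMSO, 2,000 cells/well, 16 h, 37 °C/5% CO2. ONE-Glo, 30 min RT, luminescence. Readout = decrease in reporter signal.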
* marks the source's active call; other numbers are inactive results; i = inactive; ? = inconclusive; · = not tested or not shown; [ ] = dose if it differs, or a comment. Unless noted, calls follow the shape of the dose curve; as a rule, active = well fitted curve in the direction sought with a large enough effect; inconclusive = small, poorly fitted or top-dose-only effect, or another doubt; inactive = no such curve, though single readings can be large; an effect the other way counts as inactive or inconclusive. Unless noted, % is scaled to controls: 0 for no effect and ±100 for the full control effect.

SMILES | DT40 TDP1 no CPT | DT40 TDP1 CPT | HT1080 IDH1KD tx | HT1080NT lethal | IL1B secr inh | ELG1 DNA repair
Cc1occc1C(=O)N/N=C/c1ccc(Cl)c([N+](=O)[O-])c1 | ? | ? | -1% | -5% | -72* | ?
O=C(Nc1cccc(F)c1)C1CCN(C(=O)c2ccccc2Cl)CC1 | -29% | -7% | 3% | 1% | 1 | -13%
COc1ccc(CNC(=S)N/N=C(/C)c2ccccc2)cc1 | ? | -1% | -13% | -8% | -11 | ?
COc1cccc(C(=O)CSc2nnnn2C2CCCCC2)c1 | -24% | -21% | 17% | 18% | -11 | ?
Cc1ccc(C)c(N2CCN(C(=O)C3CCN(c4nc(C)cc(C)n4)CC3)CC2)c1 | 12µM* | 15µM* | ? | ? | -8 | ?
COc1ccc(NC(=O)Nc2c(C)n(C)n(-c3ccccc3)c2=O)cc1OC | 19% | 14% | -4% | 7% | i | 11%
Cc1cc(/C=C\c2ccccc2)nc2ccccc12 | -23% | -7% | -24% | 2% | -52* | ?
CCOC(=O)C1=C[C@@H](C(C)(C)C)N(S(=O)(=O)c2ccc(C)cc2)[C@H]1c1ccc(F)cc1 | 23µM* | 18µM* | ? | -29% | 25 | ·
Cn1cnc2c(ncn2[C@@H]2O[C@H](CO)[C@@H](O)[C@H]2O)c1=N | 1% | 1% | · | · | · | ·
COc1ccc(C2CN=NC23CCCc2ccccc2C3=O)cc1 (stereo unspecified) | 23µM* | ? | ? | ? | 7 | ?
O=C(COc1ccccc1F)NCC(c1ccc(F)cc1)N1CCOCC1 (stereo unspecified) | -22% | -19% | 3% | 3% | 0 | -6%
CC(=O)Nc1cccc(C(=O)NC2CCCc3c2cnn3-c2ccc(C(C)(C)C)cc2)c1 (stereo unspecified) | ? | ? | ? | -26% | 57 | 8.2µM*
COc1ccc(N(C(=O)Cn2nnc(-c3ccc(C)o3)n2)C(C(=O)NC2CCCC2)c2ccncc2)cc1 (stereo unspecified) | ? | -30% | 0% | -2% | -9 | 17%
C=CCNC(=S)Nc1sc2c(c1C(=O)OCC)CC(C(C)C)OC2 (stereo unspecified) | -18% | -27% | 7.9µM* | 6.3µM* | 53 | ?
CC(NC(=O)CCCCCNC(=O)N1CCn2c1nc1ccccc12)c1ccccc1 (stereo unspecified) | -36% | 15µM* | -1% | -8% | -53* | ?
O=C(Cn1c2ccccc2c(=O)c2ccccc21)Nc1ccccc1F | ? | 13µM* | -24% | -2% | -7 | 17%
CCN(Cc1ccccc1)C(=O)Cn1c(=O)cc(C)c2c(C)nn(-c3cccc(F)c3)c21 | 21µM* | 18µM* | · | · | · | ·
COc1ccc(/C=C/C(=O)Nc2cccc(S(=O)(=O)NC3=NCCCCC3)c2)cc1OC | 8.2µM* | 15µM* | -12% | 0% | -16 | ?
Cc1cccc(C)c1N=Cc1c(O)n(-c2nccs2)c(=O)c2ccccc12 | 21µM* | 15µM* | 1% | -5% | -50* | ?
Cn1cnnc1SCC(=O)Nc1nc(-c2ccccc2)cs1 | ? | -9% | 4% | -1% | 19 | 16%
COc1ccccc1NC(=O)CSc1nc2c(oc3ccccc32)c(=O)n1C | ? | ? | 6% | 1% | 3 | ?
CC(OC(=O)c1ccc(Cl)nc1)C(=O)N1CCc2ccccc21 (stereo unspecified) | -17% | 0% | -12% | -22% | -4 | 11%
COc1ccc(C(=O)NC(Nc2ccc(C)cc2)C(Cl)(Cl)Cl)cc1 (stereo unspecified) | 18µM* | 21µM* | ? | -17% | -72* | 5%
Cc1ccc(Cl)cc1Nc1nn2c(=O)c3ccc(C(=O)NC4CCCCC4)cc3nc2s1 | -28% | -19% | · | · | · | ·
Cn1cnc(S(=O)(=O)N2CCCC(C(=O)Nc3cccc(C#N)c3)C2)c1 (stereo unspecified) | -18% | 17% | · | · | · | ·
SMILES | DT40 TDP1 no CPT | DT40 TDP1 CPT | HT1080 IDH1KD tx | HT1080NT lethal | IL1B secr inh | ELG1 DNA repair
O=C(C[C@H]1CC[C@H]2[C@@H](COC[C@@H](O)CN2S(=O)(=O)c2ccc(F)cc2)O1)N[C@@H]1CCN(Cc2ccccc2)C1 | 11% | -17% | 14% | 3% | -10 | ·
Cc1ccc(S(=O)(=O)NC(=O)Nc2ccc(Cl)cn2)cc1 | -5% | 5% | 2% | 7% | -9 | 9%
Cc1nc(-c2ccccc2)sc1-c1ccc(SCC(=O)NCc2ccc(F)cc2)nn1 | -4% | -10% | · | · | · | ·
Cc1cccc(C)c1NC(=O)COc1ccc2c(C)c(Cc3ccccc3)c(=O)oc2c1C | ? | 16µM* | 7% | 5% | 27 | 7%
COc1ccc(C(=O)Nc2ccncc2)c(OC)c1 | -26% | 3% | 6% | 4% | -15 | ?
CCOC(=O)c1c(C)nc2sc3c(=O)[nH]cnc3c2c1-c1ccc(OC)cc1 | ? | -19% | 10% | 11% | 0 | 21µM*
O=C(O)c1ccc(Nc2nc3c(s2)CCCC3)cc1 | -9% | 14% | -3% | -11% | 15 | ?
CC1=CC(C)(C)N(S(=O)(=O)c2ccc(F)cc2)c2ccccc21 | ? | 26µM* | ? | 11µM* | 64 | -2%
CC[N+]1=C(C)C(C)(C)c2cc(C)ccc21 | 1.6µM* | 8.2µM* | 5.2µM* | ? | 0 | 13µM*
CSc1ncc2c(n1)-c1ccccc1N(Cc1ccc(Cl)cc1)S2(=O)=O | -9% | -8% | · | · | · | ·
CCCC(NC(=O)C(C)N1CCN(S(=O)(=O)c2ccccc2)CC1)c1ccccc1 (stereo unspecified) | ? | ? | 9% | 2% | 8 | -6%
Cc1ccc(C)c(NC(=S)N=Nc2c(O)n(C)c3ccc(S(=O)(=O)N4CCOCC4)cc23)c1 | 2.9µM* | 4.1µM* | ? | -29% | 7 | ?
Cc1cccc(C)c1NC(=S)N(CCCN1CCCCC1)Cc1ccco1 | -3% | 0% | -7% | -25% | -10 | 15%
COc1cc(NS(=O)(=O)c2cc3[nH]c(=O)c(=O)[nH]c3cc2C)cc(OC)c1OC | ? | -4% | -1% | -7% | -16 | 12%
